Screens: PubChem BioAssay, The Scripps Research Institute Molecular Screening Center
TTR transcr act – increases transthyretin transcription. activation, % at 16.7 µM. SH-SY5Y TTR promoter Gaussia luciferase, luminescence; 100% = recombinant luciferase protein wells. 92,000 tested, 1.3% active;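 active means activation above the mean of all tested compounds plus 3 SD, cut at about 9.5% in these data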;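 further: cells exposed to compounds for one day before reading; 0% = median of all test compound wells on the plate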
HuH7 TTR inh – decreases TTR transcription in HuH7 cells in activator counter-screen; shares compounds with TTR transcr act; HuH7 TTR promoter-Gaussia luciferase reporter, luminescence; 1,100 tested, 4% active; inhibition, % at 16.7 µM; AID 1117279;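 active means average inhibition above the solvent-only control wells' mean plus 3 SD, cut at about 15% in these data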;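 further: 0% = cells with DMSO only and 100% = cells with inhibitor control FD; inhibitors lower well luminescence so higher value means more inhibition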
TTR up confirm – confirmation of human transthyretin transcription activators | 1,100 tested, under 10 active | shares compounds with TTR transcr act | AID 1117280 | activation, % at 16.7 µM | SHSY5Y TTR promoter Gaussia luciferase, luminescence; 100% = purified Lucia enzyme wells, no cells;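 active means mean activation above a set limit taken from the earlier primary screen, cut at about 11% in these data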;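 further: 0% = DMSO-treated cells and 100% = recombinant Lucia luciferase without cells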
Numbers without * were called inactive. The entries come from a sample that favours hits as a whole.

SMILES	TTR transcr act	others
CC(=O)Nc1sc2c(c1-c1nc3ccccc3s1)CCN(C(C)C)CC2	2.7
Cc1ccc(CN2CCCCC(NC(=O)c3ccc4ccccc4c3)C2=O)cc1 (stereo unspecified)	-0.6
COc1ccc(C2C(C(=O)O)c3ccccc3C(=O)N2C)cc1Br (stereo unspecified)	11.3*	HuH7 TTR inh=-5.4;TTR up confirm=0.4
CCCCC(=O)Nc1cc(C)c(NC(=O)c2cccs2)cn1	-2.3
COc1cccc(OC)c1NC(=O)OC1CCC12CCC(c1ccccc1)CC2 (stereo unspecified)	0.5
CC1(C)CC(=O)C(C=NCCN2CCN(C(=O)c3ccccc3)CC2)=C(O)C1	1.9
CCOc1ccc(/C=N/n2nnnc2N)cc1OCC	0.2
COc1ccccc1C(O)c1nccn1C (stereo unspecified)	14.4*	HuH7 TTR inh=-3.5;TTR up confirm=-0.5
COC(=O)[C@]12C[C@H](CC(=O)NCc3cccs3)C(=O)N(Cc3ccccc3)C1=C[C@H](COCc1ccccc1)O[C@@H]2C	-1.3
CCC(=O)Nc1cc(C)c(NC(=O)C23CC4CC(CC(C4)C2)C3)cn1	9.9*	HuH7 TTR inh=-16.6;TTR up confirm=0.3
CCCCOc1ccc(C(=O)NC2CCCCN(Cc3ccc(C)cc3)C2=O)cc1 (stereo unspecified)	-2.1
O=C(CNC(=O)c1ccccc1)NCC(c1ccco1)N1CCCC1 (stereo unspecified)	13.3*	HuH7 TTR inh=-12.2;TTR up confirm=1.0
COc1ccc(-n2c(=O)c3c4c(sc3n3c(=S)[nH]nc23)CCC4)cc1	-2.2
CC(=O)N(C)c1ccc(N=Nc2c(C)[nH]n(C(N)=S)c2=O)cc1	-0.8
O=P(c1ccccc1)(c1ccccc1)c1cnc2ccccn12	1.8
COc1ccc(CN2CCN(S(=O)(=O)c3ccccc3)CC2)c(OC)c1	2.2
COc1ccc(OCC(=O)Nc2ccccc2OC)cc1	5.5
Cc1cc(C)n(C(=O)CNc2cccc(Cl)c2C)n1	10.7*	HuH7 TTR inh=-13.9;TTR up confirm=-1.1
Clc1ccc([C@H]2OC[C@@]3(CNCc4ccc5c(c4)OCO5)CS[C@H](c4ccc(Cl)cc4)N23)cc1	0.5
COc1ccc(C(C(=O)NCc2ccccc2)n2c(-c3ccncc3)nc3ccccc32)cc1 (stereo unspecified)	-0.1
C[C@H]1[C@@H](OC(=O)NCc2ccc(Cl)cc2)CC[C@@]23CCCN2C(=O)CCC[C@@H]13	-1.2
CCOC(=O)c1[nH]c2ccc(OC)cc2c1NC(=O)CCN1CCSCC1	6.0
CC(OP(=O)(O)C(NC(=O)[C@H](Cc1ccc(O)cc1)NC(=O)OC(C)(C)C)C(C)C)C(=O)O (stereo partly specified)	0.6
O=C(NNC(=O)c1cc(Cl)ccc1O)c1cccs1	2.5
CCOC(=O)[C@]12CCCC=C1N(Cc1ccc(OC)cc1)C(=O)[C@@H]2CC(=O)NCCc1ccccc1OC	-1.1
SMILES	TTR transcr act	others
CCc1ccccc1NC(=O)c1ccc(OCc2c(C)noc2C)cc1	48.9*	HuH7 TTR inh=-12.0;TTR up confirm=0.5
Cc1cc(N2CCN(C(=O)c3ccco3)CC2)n2ncnc2n1	-1.7
COc1ccc(C(c2nnnn2Cc2cccs2)N2CCC(C(N)=O)CC2)c(OC)c1 (stereo unspecified)	0.7
C[C@H]1[C@@H](OC(=O)NCc2ccccc2)CC[C@@]23CCCN2C(=O)CCC[C@@H]13	-0.7
COc1ccc(CNC(=O)O[C@H]2CC[C@@]34CCCN3C(=O)CCC[C@H]4[C@H]2C)cc1OC	0.6
C[C@H]1[C@@H](OC(=O)N2CCCC2)CC[C@@]23CCCN2C(=O)CCC[C@@H]13	-2.5
NC(=O)c1ccc(NC(=O)c2ccc3c(c2)OCO3)cc1	1.2
CCN(CC)C(=O)CSc1ncnc2sc(-c3ccccc3)cc12	-4.3
Cc1ccc(CN2CCCCC(NC(=O)c3c(F)cccc3F)C2=O)cc1 (stereo unspecified)	-1.1
Cc1c(-c2ccccc2)nc(N)c(C#N)c1-c1cccnc1	11.7*	HuH7 TTR inh=-6.0;TTR up confirm=-0.9
CC(=O)c1cccc(NC(=O)c2cnn3c(C)cc(C)nc23)c1	0.0
O=C(Nc1ccccc1C(F)(F)F)OC1CC2CC1[C@H]1CCCCN1C2 (stereo partly specified)	-1.5
COC(=O)[C@]12CCCCC=C1N(Cc1ccc(OC)cc1)C(=O)[C@@H]2CC(=O)NCCCN1CCCC1=O	1.7
CCCc1cc(=O)[nH]c(SCC(=O)NC2CCCCC2)n1	-0.2
CCOc1ccc(-n2c(SCC(=O)Nc3cc(C)on3)nc3c([nH]c4ccccc43)c2=O)cc1	-1.1
COc1ccc(CC(=O)N2CCc3ccccc32)cc1	21.0*	HuH7 TTR inh=-23.7;TTR up confirm=0.1
CC(C)(C)OC(=O)n1ccc2ccc(-c3ccc4cc[nH]c4c3)cc21	-0.6
CC(C)Oc1ccc(CNC(=S)N/N=C/c2ccc([N+](=O)[O-])cc2)cc1	2.0
COc1ccccc1CNC(=O)N1CCN(S(=O)(=O)c2ccccc2)CC1	-1.0
O=C(CC1CC2CCC1C2)NCc1cccs1 (stereo unspecified)	17.9*	HuH7 TTR inh=-10.3;TTR up confirm=0.9
CCCCOc1ccc(Cc2c(O)nc(SC)[nH]c2=O)cc1	9.9*	HuH7 TTR inh=-22.0;TTR up confirm=0.6
CC1(c2nnnn2Cc2ccccc2)CCCCC(=O)N1Cc1cccs1 (stereo unspecified)	-0.6
CCOC(=O)c1cnc(-c2ccccc2)nc1N1CCOCC1	-1.4
CC(C)n1c(O)c(N=NC(=O)CNC(=O)CCc2ccccc2)c2ccccc21	2.1
COC(=O)[C@]12C[C@H](CC(=O)NCCc3ccccc3OC)C(=O)N(CCc3ccc(OC)c(OC)c3)C1=C[C@H](COCc1ccccc1)O[C@@H]2C	-1.8
SMILES	TTR transcr act	others
O=C(CSc1ncccc1C(=O)O)c1ccc2ccccc2c1	11.5*	HuH7 TTR inh=-16.9;TTR up confirm=0.8
O=C(NC1CCCC1)c1cc(=O)[nH]c2ccccc12	6.5
CN1CCC(N[C@@H](Cc2c[nH]c3ccccc23)C(=O)NCC(c2ccccc2)c2ccccc2)(C(=O)NC2CCCCC2)CC1	-5.0
CCOC(=O)N1CCN(C(=O)C[C@H]2C[C@@]3(C(=O)OC)C(=C[C@H](C4CCCC4)O[C@@H]3C)N(Cc3ccc(Cl)cc3Cl)C2=O)CC1	1.5
COc1ccc2c3c1OC1CC(O)C=CC31CCN(C)C2 (stereo unspecified)	11.6*	HuH7 TTR inh=-10.2;TTR up confirm=0.2
CCCCNC(=O)C[C@H]1C[C@@]2(C(=O)OC)C(=C[C@H](C(C)C)O[C@@H]2C2CC2)N(Cc2ccc(Cl)cc2Cl)C1=O	0.4
COC(=O)[C@]12C[C@H](CC(=O)NCCCCc3ccccc3)C(=O)N(Cc3ccc(Cl)cc3Cl)C1=C[C@H](C1CCCC1)O[C@@H]2C	0.0
COC(=O)c1ccc(Cn2ccc3ccc(-c4ccc5ccn(Cc6ccc(OC)cc6)c5c4)cc32)cc1	-1.5
Cc1ccc(N(CC(=O)NCC2CCCO2)C(=O)CCC(=O)Nc2nccs2)cc1C (stereo unspecified)	-0.5
Cc1csc(NC(=O)CSc2nnc(Cc3cccn3C)n2-c2ccc(F)cc2)n1	0.4
COC(=O)C[C@@H]1CC[C@@H](NC(=O)Nc2cc(F)ccc2F)[C@@H](CO)O1	0.6
CCOc1cc(CCNC(=O)c2cc(-c3ccccc3)c(N3CCOCC3)s2)ccc1OC	-1.8
COC(=O)c1cc(NC(=O)c2c(C)noc2C)ccc1N1CCOCC1	-1.0
NC(=O)[C@@H]1CCCN1C(=O)c1cc(COc2ccc3c(c2)CCCC3)on1	10.5*	HuH7 TTR inh=-7.9;TTR up confirm=-0.5
Cc1ccc(F)cc1C(=O)N1CCCC(c2cc(C(=O)Nc3ccccc3)no2)C1 (stereo unspecified)	-4.1
CCOc1cc(C(=O)NCCc2ccc(S(N)(=O)=O)cc2)cc(OCC)c1OCC	19.1*	HuH7 TTR inh=-0.1;TTR up confirm=0.6
CCOC(=O)[C@@]12CCC3=C1N(CCC3)C(=O)[C@H](CC(=O)N1CCSCC1)C2	-0.4
